{"source": "PubChem BioAssay AID588405", "about": "(Sanford-Burnham Center for Chemical Genomics, 2011)", "note": "The whole screen tested about 360,000 compounds, of which about 6,200 (1.7%) were called active. Only a selection was taken, and actives are over-represented in it overall. Values without a mark were called inactive.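 The calls were made as follows: active = inhibition of at least 50% at 20 µM; inactive = the rest.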"}
{"experiment": "Peg3 promoter-driven luciferase inhibitors, primary screen, cell-based, HeLa, luciferase luminescence (AID 588405)", "conditions": "HeLa PEG-Prom luciferase reporter, overnight, at 20 µM, stronger effect = higher value"}
{"smiles": "CCCNC(=O)C1(C)CCN1C(=O)Cc1ccc(-c2ccccc2)cc1", "note": "(stereo unspecified)", "inhibition": "-9.6%"}
{"smiles": "COc1ccc(CN2CCC(C)(Oc3cccc(F)c3)C2)c2ccccc12", "note": "(stereo unspecified)", "inhibition": "-19.4%"}
{"smiles": "Cc1ccc(-c2cn3cc(C)ccc3n2)cc1", "inhibition": "88.8% (active)"}
{"smiles": "NC(=O)c1ccc(NC(=O)COC(=O)C(Cc2ccccc2)NC(=O)c2ccccc2)cc1", "note": "(stereo unspecified)", "inhibition": "-2.3%"}
{"smiles": "NS(=O)(=O)c1ccc(CNC(=O)c2cccc(S(=O)(=O)N3CCc4ccccc43)c2)cc1", "inhibition": "23.1%"}
{"smiles": "COc1ccc(C(=O)O/N=C(\\N)Cc2ccc(Cl)cc2Cl)cc1OC", "inhibition": "110% (active)"}
{"smiles": "CCCNC(=O)c1cc(C2CCCCN2C(=O)OC)on1", "note": "(stereo unspecified)", "inhibition": "8.59%"}
{"smiles": "C/C(=N\\Nc1nc(Nc2ccccc2)nc(N2CCOCC2)n1)c1cccs1", "inhibition": "7.28%"}
{"smiles": "CSc1nc2ccc(S(=O)(=O)N3CCc4ccccc43)cc2s1", "inhibition": "52.1% (active)"}
{"smiles": "CCOC(=O)C1=CCC2C(=O)N(Cc3ccccc3)C(=O)C12", "note": "(stereo unspecified)", "inhibition": "-14.8%"}
{"smiles": "O=C(/C=C/[C@H]1O[C@@H](n2ccc(=O)[nH]c2=O)[C@H](O)[C@@H]1O)NCc1ccccn1", "inhibition": "12.5%"}
{"smiles": "CN(Cc1ccccc1)CC(O)COc1ccc(CNCc2cc3ccccc3s2)cc1", "note": "(stereo unspecified)", "inhibition": "50.3% (active)"}
{"smiles": "COc1ccc(S(=O)(=O)NC(=O)C2(C)CCN2C(=O)COc2ccc(Cl)cc2)cc1", "note": "(stereo unspecified)", "inhibition": "0.32%"}
{"smiles": "CCn1c(=S)[nH]c2sc3c(c2c1=O)CCCCC3", "inhibition": "-19.3%"}
{"smiles": "CCN1/C(=C\\c2ccc3ccccc3[n+]2CC)Sc2cc(C)ccc21", "inhibition": "95.8% (active)"}
{"smiles": "CCCCc1ccc(S(=O)(=O)NC(=O)C2(C)CCN2C(=O)c2ccccc2)cc1", "note": "(stereo unspecified)", "inhibition": "0.57%"}
{"smiles": "COc1ccc(C(CC(=O)Nc2ccc(C)cc2)NC(=O)C(F)(F)F)cc1", "note": "(stereo unspecified)", "inhibition": "3.66%"}
{"smiles": "CCOC(=O)c1sc(NC(=O)CCN2CCOCC2)c(C(=O)OCC)c1C", "inhibition": "4.41%"}
{"smiles": "Cc1ccc(-c2nc3ccc(Cl)cn3c2Cc2ccccc2)cc1", "inhibition": "-130%"}
{"smiles": "Cc1ccc(C(=O)N/C(=C\\c2ccc(F)cc2)C(=O)NCCN2CCOCC2)cc1", "inhibition": "-0.33%"}
{"smiles": "Cc1cc(O)ccc1-c1cc(C(=O)NCc2cc(C(F)(F)F)cc(C(F)(F)F)c2)[nH]n1", "inhibition": "5.2%"}
{"smiles": "N#Cc1cccc(CN2CCC(=O)N([C@H](CO)c3ccccc3)CC2)c1", "inhibition": "-12.2%"}
{"smiles": "COc1ccccc1-c1nn(Cc2ccccc2)cc1C(=O)N1CCN(c2ncccn2)CC1", "inhibition": "33.2%"}
{"smiles": "CN(Cc1ccccc1F)C(=O)C(Cc1ccccc1)NC(=O)c1ccccc1", "note": "(stereo unspecified)", "inhibition": "53.2% (active)"}
{"smiles": "CCOC1=C2[C@@H](CN(S(=O)(=O)c3ccc(C)cc3)[C@H]2c2ccccc2F)[C@H]2C(=O)N(Cc3ccccc3)C(=O)[C@H]2C1", "inhibition": "6.76%"}
{"smiles": "CC(=O)Nc1ccc(Nc2c([N+](=O)[O-])cc(S(C)(=O)=O)cc2[N+](=O)[O-])cc1", "inhibition": "3.04%"}
{"smiles": "O=c1c2cc(Br)ccc2nc(-c2cccc(Cl)c2)n1O", "inhibition": "31.2%"}
{"smiles": "CCCC(=O)N1CCC1(C)C(=O)NCc1ccc(SC)cc1", "note": "(stereo unspecified)", "inhibition": "-5.97%"}
{"smiles": "Cc1onc(NC(=O)c2ccc([N+](=O)[O-])o2)c1Br", "inhibition": "14.7%"}
{"smiles": "O=C(CCCCCn1c(=S)[nH]c2cc3c(cc2c1=O)OCO3)N1CCN(c2ccc(F)cc2)CC1", "inhibition": "-0.75%"}
{"smiles": "COc1ccc(-c2cc(NC=O)c3ncc(-c4cc(OC)c(OC)c(OC)c4)n3c2)c(OC)c1", "inhibition": "1.14%"}
{"smiles": "CCN1CCCC1CNC(=O)c1cc2cc(OC)c(OC)cc2[nH]1", "note": "(stereo unspecified)", "inhibition": "18%"}
{"smiles": "CCN(CC(=O)Nc1c(F)cccc1F)C(=O)c1ccc(S(=O)(=O)N2CCCCC2)cc1", "inhibition": "3.57%"}
{"smiles": "CC1(C(=O)NCC2CCOCC2)Cc2c(-c3cccc(C(N)=O)c3)ccnc2O1", "note": "(stereo unspecified)", "inhibition": "8.22%"}
{"smiles": "C=C1C(=O)[C@]23C[C@H]1CCC2[C@@]1(C)C(C[C@@H]3O)[C@](C)(C(=O)O)CC[C@@H]1O", "note": "(stereo partly specified)", "inhibition": "3.91%"}
{"smiles": "O=C(Nc1ccc(C(=O)N2CCOCC2)cc1)Nc1cccc(C(F)(F)F)c1", "inhibition": "2.67%"}
{"smiles": "O=C(NC(c1ccc(Cl)cc1)c1cnccn1)C1CCN(Cc2ccc(Cl)cc2)CC1", "note": "(stereo unspecified)", "inhibition": "6.83%"}
{"smiles": "COc1ccc(OC)c(NC(=O)CN(C)CCOc2ccc(Br)cc2)c1", "inhibition": "7.53%"}
{"smiles": "COC(=O)c1c(C)[nH]c(C(=O)/C=C/c2ccc(Cl)cc2)c1C", "inhibition": "-126%"}
{"smiles": "COc1ccc(C(NC(=O)C2CCN(CCCc3ccccc3)CC2)c2cccs2)cc1", "note": "(stereo unspecified)", "inhibition": "2.75%"}
{"smiles": "CCN(CC)CCC(c1cc(OC)c(OC)c(OC)c1)c1c(OC)cc(OC)c2c(-c3ccccc3)cc(=O)oc12", "note": "(stereo unspecified)", "inhibition": "27.4%"}
{"smiles": "CCOC(=O)/C(=C\\c1ccc([N+](=O)[O-])cc1)C(=O)c1cc(C(C)=O)c(Nc2ccccc2)s1", "inhibition": "106% (active)"}
{"smiles": "CC(=O)c1cc(CN2CCC(C(=O)Nc3cccc(-c4cscn4)c3)CC2)cs1", "inhibition": "2.3%"}
{"smiles": "Cc1cc(Br)cn2c(Cc3cccc(F)c3)c(-c3cccc(Br)c3)nc12", "inhibition": "33.6%"}
{"smiles": "CC1C(=O)N(Cc2ccccc2)c2ccccc2N1C(=O)c1ccccc1", "note": "(stereo unspecified)", "inhibition": "21.3%"}
{"smiles": "Nc1nc(CSc2nnnn2-c2ccccc2)nc(Nc2ccccc2)n1", "inhibition": "6.46%"}
{"smiles": "CCc1nc2c(OCCOc3ccccc3)cccn2c1N(C=O)Cc1ccc(OC)cc1", "inhibition": "6.15%"}
{"smiles": "CCOC1=C2[C@H]([C@H]3C(=O)N(c4ccccc4)C(=O)[C@H]3C1)[C@@H](c1ccccc1)N(S(=O)(=O)c1ccc(C)cc1)[C@H]2c1ccccc1", "inhibition": "16.4%"}
{"smiles": "CN(Cc1cccs1)C(=O)CN1C(=O)c2ccccc2S1(=O)=O", "inhibition": "-42.7%"}
{"smiles": "CSc1ccccc1NC(=O)COC(=O)CCCOc1ccc(C)cc1", "inhibition": "8.63%"}
{"smiles": "CCOc1ccc2[nH]c(=O)c(CN(CCCO)S(=O)(=O)c3ccc(F)cc3)cc2c1", "inhibition": "12.7%"}
{"smiles": "COc1cccc2sc(N(CCCN(C)C)C(=O)C(c3ccccc3)c3ccccc3)nc12", "inhibition": "99.4% (active)"}
{"smiles": "CC(NC(=O)Nc1ccccc1)C(c1cccs1)N1CCN(c2ccccc2)CC1", "note": "(stereo unspecified)", "inhibition": "66.2% (active)"}
{"smiles": "CC1(C(=O)Nc2cccc3cccnc23)CCN1C(=O)CCC1CCCC1", "note": "(stereo unspecified)", "inhibition": "10.3%"}
{"smiles": "CCNC(=S)NNC(=O)c1ccc2ncccc2c1", "inhibition": "-28.3%"}
{"smiles": "COc1ccc(C(CCNCc2ccccc2F)c2ccc(F)cc2)cc1", "note": "(stereo unspecified)", "inhibition": "17.7%"}
{"smiles": "CCCN(c1ccc(C)cc1)c1nc(=O)c2cccnc2s1", "inhibition": "8.6%"}
{"smiles": "O=C(CNC(=O)Cc1ccccc1)N=Nc1c(O)[nH]c2ccc(Br)cc12", "inhibition": "-7.31%"}
{"smiles": "Cc1ccc2nc(-c3ccc(Br)cc3)cn2c1", "inhibition": "55.6% (active)"}
{"smiles": "Cc1ccccc1NC(=O)Cc1nc(COC(=O)c2ccc(C(F)(F)F)cc2)cs1", "inhibition": "-7.19%"}
{"smiles": "COc1ccc(CCNC(=O)Nc2ccc3c(c2)c(=O)n(C)n3C)cc1OC", "inhibition": "-7.49%"}
{"smiles": "O=C(COC(=O)c1ccc(F)cc1F)Nc1ncccn1", "inhibition": "22.2%"}
{"smiles": "O=C1c2ccccc2-c2ccccc2NC1O", "note": "(stereo unspecified)", "inhibition": "-8.48%"}
{"smiles": "O=C(NC(Cc1ccccc1)C(=O)N1CCCC1C(=O)O)c1ccccc1", "note": "(stereo unspecified)", "inhibition": "11.6%"}
{"smiles": "COc1cccc(CN2CCC(C(=O)NC(c3ccc4c(c3)OCO4)c3ccccn3)CC2)c1", "note": "(stereo unspecified)", "inhibition": "-0.88%"}
{"smiles": "O=C(Nc1cccc2ccccc12)NC1CC1", "inhibition": "6.64%"}
{"smiles": "O=c1[nH]c2ccc(S(=O)(=O)N3CCCC3)cc2[nH]1", "inhibition": "3.24%"}
{"smiles": "CN(Cc1ccccc1F)c1cc2c(c3c1ccn3C)C1CCC2O1", "note": "(stereo unspecified)", "inhibition": "33.1%"}
{"smiles": "CCOC(=O)c1ccc(NC(=O)CNC(=O)c2ccco2)cc1", "inhibition": "102% (active)"}
{"smiles": "COc1cccc(NC(=O)Nc2ccc(F)cc2)c1", "inhibition": "-212%"}
{"smiles": "CCCC[C@@H]1CN=C(N)N1CCc1cc(C(F)(F)F)cc(C(F)(F)F)c1", "inhibition": "64.1% (active)"}
{"smiles": "CC(=O)N(Cc1cc(=O)[nH]c2ccccc12)c1ccc(C)cc1C", "inhibition": "23.2%"}
{"smiles": "CCNC(=O)C1(C)CCN(Cc2ccc(C(=O)OCC)o2)C1", "note": "(stereo unspecified)", "inhibition": "2.73%"}
{"smiles": "O=C(Nc1cccc(S(=O)(=O)N2CCOCC2)c1)C12CC3CC(CC(C3)C1)C2", "inhibition": "13.8%"}
{"smiles": "CN(C)CCN1CCN(c2cc(-c3cccc(Cl)c3)nc3ccnn23)CC1", "inhibition": "7.56%"}
{"smiles": "COc1ccc(-c2cc(C(=O)N(C)Cc3ccc(OC)c(OC)c3OC)c3ccccc3n2)cc1OC", "inhibition": "50.1% (active)"}
{"smiles": "COc1ccc(CCNC(=O)CN(c2ccccc2)S(C)(=O)=O)cc1OC", "inhibition": "18.5%"}
{"smiles": "COc1cc(OC)cc(-c2sc3ccc(OC)cc3c2-c2ccc3cc[nH]c3c2)c1", "inhibition": "2.15%"}
{"smiles": "CCOC(=O)/C=c1\\s/c(=C\\c2ccc(C#N)cc2)c(=O)n1CC(=O)Nc1cccc(C)c1C", "inhibition": "57.2% (active)"}
{"smiles": "OC(c1ccc(F)cc1)c1ncc(-c2cccc(C(F)(F)F)c2)[nH]1", "note": "(stereo unspecified)", "inhibition": "25.3%"}
{"smiles": "CC1CC(C)(C)n2c(O)c(N=NC(N)=S)c3cccc1c32", "note": "(stereo unspecified)", "inhibition": "29.2%"}
{"smiles": "O=C(Nc1cccc(F)c1)NC1CCCCCCC1", "inhibition": "-273%"}
{"smiles": "O=S(=O)(Nc1cccc(-n2cnnn2)c1)c1cnc(Cl)c(Cl)c1", "inhibition": "3.56%"}
{"smiles": "COc1cc(SC#N)ccc1N=Cc1c(C)[nH]n(-c2ccc(C)cc2)c1=O", "inhibition": "80.8% (active)"}
{"smiles": "CCOC(=O)C(=Cc1ccccc1)C(=O)c1ccccc1", "inhibition": "103% (active)"}
{"smiles": "Cc1cc2oc3ccc(NCCC4CCCN4C)cc3c(=O)c2cc1C", "note": "(stereo unspecified)", "inhibition": "103% (active)"}
{"smiles": "CCCNC(=O)C1(C)CCCN(Cc2c(C)nn(-c3ccccc3)c2C)C1", "note": "(stereo unspecified)", "inhibition": "5.49%"}
{"smiles": "O=C(CSc1nc2cccc(F)c2c(=O)n1-c1ccccc1)Nc1ccc2c(c1)CCC2", "inhibition": "2.19%"}
{"smiles": "CCn1c(=O)c(=O)[nH]c2c(=O)oc3ccc(S(=O)(=O)Nc4ccc(OC)cc4)cc3c21", "inhibition": "-5.21%"}
{"smiles": "CCN(CCN(C)C)C(=O)c1ccc2nc(C)c(N(C)C(=O)CCc3ccccc3)n2c1", "inhibition": "-8.8%"}
{"smiles": "C/C(=N\\NC(=O)c1ccccc1F)c1ccccn1", "inhibition": "-1.8%"}
